Screening results deposited in PubChem by National Center for Advancing Translational Sciences (NCATS).
SMN2 splice enh = SMN2 splice variant enhancement | hit rate 2.8% among 210,000 | Potency, µM (titrated, usually from 46.1 µM), for the others: top-dose activity change, positive = activation, usual class: activators | HEK293 SMN2-luciferase splicing reporter, luminescence, 30-36 h; also: % of control where 0% means no effect; nearly all actives have a fitted effect of over 55% in size
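qHTS luciferase splicing reporter: luminescence rises when SMN2 exon 7 is included in transfected HEK293 cells. Compound exposure lasted 30-36 h at 37C, with 4.5 mM final sodium butyrate as control, followed by a ONE-Glo read.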
NPC1 prom act = activators of NPC1 promoter | Potency, µM (doses to about 9.22 µM), without a hit: at the highest dose activation, usual class: activators | Huh7 NPC1 promoter luciferase reporter, 24 h | hit rate 2.4% among 320,000; also: % of control where 0% means no effect; nearly all actives have a fitted effect of over 60% in size
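Stable NPC1-promoter luciferase Huh7 line; cpd (DMSO) 24 h, 37 °C, 5% CO2; Amplite luciferase reagent 10 min RT; luminescence readout. qHTS format.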
Rab9 promoter act = activators of Rab9 promoter; Potency, µM (titrated, usually from 9.22 µM), without a hit: top-dose activation, negative = inhibition, hits mostly activators; hit rate 2.8% among 320,000; Huh7 Rab9 promoter-luciferase reporter, luminescence, 24 h; also: % of control where 0% means no effect; nearly all actives have a fitted effect of over 60% in size
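Huh7 cells stably carrying Rab9 promoter–luciferase reporter, plated 1500 cells/well, compound added after 2 h and incubated 24 h at 37 °C; luciferase luminescence then read after 10 min with detection reagent.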
FLuc modulator = firefly luciferase modulation, counter-screen for miR-21 project | AID 588342 | purified FLuc, Km substrates, luminescence inhibition | Potency, µM (titrated, usually from 57.5 µM), inactives show top-dose activity change, negative = inhibition, actives largely listed as inhibitors | hit rate 6.9% among 360,000;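 also: plate controls were vehicle for no effect and reference inhibitor for full effect; nearly all actives have a fitted effect of over 55% in size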
Target sequence (P08659 whole entry, looked up): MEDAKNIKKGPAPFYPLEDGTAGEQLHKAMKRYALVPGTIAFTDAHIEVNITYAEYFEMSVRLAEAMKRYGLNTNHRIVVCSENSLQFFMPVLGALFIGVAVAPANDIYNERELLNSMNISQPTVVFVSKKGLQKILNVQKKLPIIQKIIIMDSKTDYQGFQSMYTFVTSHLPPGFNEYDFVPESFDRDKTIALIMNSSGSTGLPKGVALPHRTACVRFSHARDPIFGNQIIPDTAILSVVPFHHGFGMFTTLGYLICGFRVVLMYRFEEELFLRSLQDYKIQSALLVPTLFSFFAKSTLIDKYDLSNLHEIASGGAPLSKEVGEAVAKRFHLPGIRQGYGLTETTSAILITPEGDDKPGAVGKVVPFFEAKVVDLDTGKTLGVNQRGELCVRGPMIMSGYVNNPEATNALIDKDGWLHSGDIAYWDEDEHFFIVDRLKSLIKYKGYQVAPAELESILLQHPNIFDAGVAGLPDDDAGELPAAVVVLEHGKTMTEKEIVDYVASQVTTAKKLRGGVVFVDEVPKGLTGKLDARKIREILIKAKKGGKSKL
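Biochemical qHTS of compounds, final roughly 60 µM downward over six points, against 10 nM purified firefly luciferase using Km concentrations of substrates (10 uM D-luciferin, 10 uM ATP) in Tris acetate pH 7.5 buffer; luminescence output.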
ELG1 genotox = induces genotoxicity in HEK293T cells with luciferase-tagged ELG1 | hit rate 1.3% among 330,000 | AID 504466 | Potency, µM (highest dose often 46 µM), without a hit: at the top dose activity change, positive = activation, most hits filed as activators | HEK293T ELG1-luciferase reporter, luminescence, 16 h; also: % of control where 0% means no effect; nearly all actives have a fitted effect of over 60% in size
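Cells (2,000/well) expressing the ELG1-luciferase fusion are dosed by pin tool and kept 16 hr at 37 °C, 5% CO2. Signal comes from ONE-Glo luciferase reagent after 30 min at room temperature.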
ELG1 repair inh = blocks ELG1-dependent DNA repair in HEK293T cells | HEK293T ELG1-luciferase reporter, luminescence, 16 h; DNA damage induced by 5-fluorouridine | Potency, µM (top dose mostly 46.1 µM), for the others: at the top dose activity change, negative = inhibition, hits mostly inhibitors | hit rate 2.3% among 330,000; also: % is scaled to controls: 0 for no effect and ±100 for the full control effect; nearly all actives have a fitted effect of over 55% in size
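Overnight (16 hr) co-exposure of 2,000 cells/well to 5-fluorouridine and compound at 37 °C preceded detection. Luciferase was quantified via ONE-Glo luminescence; loss of signal denotes inhibition.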
Active calls of the source: *; ? = inconclusive; · = not tested or not shown; [ ] = another dose, or the depositor's remark. Compounds with a hit are over-represented: about 9.3% of the library has one in this group of screens. Calls follow the shape of the dose curve; as a rule, active = well fitted curve in the direction sought with a large enough effect; inconclusive = small, poorly fitted or top-dose-only effect, or another doubt; inactive = no such curve, though single readings can be large; an effect the other way counts as inactive or inconclusive. Potency is read from the fitted curve at half-maximal effect.

SMILES | SMN2 splice enh | NPC1 prom act | Rab9 promoter act | FLuc modulator | ELG1 genotox | ELG1 repair inh
CCOC(=O)c1ccc(NC(=O)c2cc3cc(C)ccc3n2C)cc1 | · | · | · | 2.9% | · | ·
O=C(CCC(=O)N1CCCC1)N1CCCC1 | · | 1.1% | 4.6% | -0.3% | -1.0% | -0.3%
COc1cc(/C=N/NS(=O)(=O)c2ccc(C)cc2)ccc1OCc1cccc(C(=O)O)c1 | 3.55µM* | 2µM* | 0.891µM* | 0.426µM* | 20.2% | ?
COc1ccc2c(CC(=O)Nc3ccccc3N3CCOCC3)coc2c1 | · | -1.2% | -3.8% | -0.9% | -5.2% | -9.6%
Cc1nc(NC(=O)c2c(-c3ccccc3)c(-c3ccccc3)nn(C)c2=O)sc1C | -3.8% | · | · | ? | · | ·
COC(=O)CSc1nnc2n(-c3ccccc3)c(=O)c3c4c(sc3n12)COC(C(C)C)C4 (configuration not stated) | 0.7% | · | · | -5.4% | · | ·
O=C1Nc2ccccc2C12Nc1ccccc1-c1nc3ccccc3n12 (configuration not stated) | -29.8% | -2.7% | -3.7% | -15.2% | 1.7% | 14.6µM*
NCC1O[C@@H](OC2C(N)C[C@H](N)[C@@H](O[C@H]3OC(CO)C(O)C(N)C3O)C2O)C(N)C(O)C1O (some centres not stated) | -4.9% | · | · | · | · | ·
CN(C(=O)c1ccncc1)c1nnc(-c2cccnc2)s1 | · | 2.1% | 2.0% | 2.6% | ? | 0.0%
Cc1ccc(NC(=O)Cc2noc3ccccc23)cc1 | ? | ? | ? | 21.3µM* | ? | ?
NC(=S)n1[nH]c(-c2ccc([N+](=O)[O-])cc2)c(N=Nc2cccc([N+](=O)[O-])c2)c1=O | -71.5% | 0.0% | -17.5% | ? | -15.2% | 3.26µM*
C=C(C)OC(C)=O | -2.1% | · | · | · | · | ·
CC1CCCCN1CCCNC(=O)C1CCCN(c2ncnc3c2nc2n3CCCCC2)C1 (configuration not stated) | · | -0.9% | 6.6% | 2.9% | 3.7% | 0.0%
Cc1ccc2nc(N3CCN(c4ccccc4)CC3)c3nnnn3c2c1 | · | · | · | 2.9% | · | ·
COc1cc(/C=C/C(=O)c2ccc([N+](=O)[O-])o2)ccc1O | · | -36.4% | -37.2% | ? | ? | ?
CCc1nn(Cc2cc(C)ccc2C)c(=O)c2cc3cc(C)ccc3n12 | 2.3% | · | · | -3.5% | · | ·
CCNC(=O)c1ccc(NS(=O)(=O)c2ccc3[nH]c(=O)[nH]c3c2)cc1 | · | 2.24µM* | 3.55µM* | 15.1µM* | 7.3µM* | ?
Cn1c(=O)c2c(nc(NCCO)n2CCCc2ccccc2)n(C)c1=O | · | -2.0% | -10.2% | 0.3% | -10.4% | 20.6µM*
C=CCc1ccc(OCc2ccc(C(=O)OC)o2)c(OC)c1 | ? | ? | 0.501µM* | 7.57µM* | 10.3µM* | ?
NC1=NC(=Nc2ccc(Cl)cc2)c2ccccc21 | 6.7% | -2.0% | -5.3% | 7.57µM* | 17.2% | 15.9%
Cc1ccc(NC(=O)CSCC(=O)NCc2ccco2)cc1 | · | -7.6% | -3.5% | 1.4% | 0.0% | 7.4%
O=C(Nc1ccccn1)c1ccc(C(=O)c2ccccc2)cc1 | · | 3.55µM* | 2.51µM* | 4.26µM* | 4.61µM* | ?
Cc1cc(C)nc(SCc2nc3ncccn3c2Br)n1 | -15.9% | 4.7% | 5.4% | -0.4% | 3.2% | 27.6%
Cc1ccccc1OCCN1C(=O)c2ccccc2C1=O | 10.4% | ? | ? | 19µM* | ? | ?
CCc1ccc2oc(-c3ccc(OC)cc3)cc(=Nc3cccc(C(=O)O)c3)c2c1 | ? | ? | 3.16µM* | 5.36µM* | 4.11µM* | ?
SMILES | SMN2 splice enh | NPC1 prom act | Rab9 promoter act | FLuc modulator | ELG1 genotox | ELG1 repair inh
O=C(O)CCN1C(=O)/C(=C\c2cccc(Oc3ccccc3)c2)SC1=S | · | -5.6% | -6.7% | 23.9µM* | 0.9% | 27.0%
CCCCOc1ccc(CNC(=S)N/N=C/c2ccc(OC)c(OC)c2)cc1 | 1.5% | 3.4% | -0.8% | ? | -4.6% | 8.2µM*
COC(=O)C/C=C1\c2ccc3c(c2[C@@H](OC)[C@@H]1C)OCO3 | -0.8% | · | · | · | · | ·
Cc1c(C(=O)NCc2cccnc2)sc2nc(-c3ccccc3)cn12 | · | 23.1% | ? | 23.9µM* | ? | ?
CCn1nnc2cc(C(=O)OCC(=O)N(C)Cc3cccc(F)c3)ccc21 | · | · | · | · | 4.7% | 4.3%
COc1ccc(-n2nc(C(=O)NCC(=O)N3CCC(C)CC3)c3ccccc3c2=O)cc1 | · | ? | ? | 2.13µM* | 4.6% | ?
COc1ccc(CNC(=O)Nc2cccs2)cc1OC | 2.3% | -0.1% | -1.0% | -1.2% | 0.5% | -1.2%
COc1ccc(NC(=O)Nc2ccc(OCC(=O)N3CCOCC3)cc2)cc1OC | · | -5.1% | 4.7% | 13.5µM* | 4.5% | 9.4%
COc1ccc(-c2nc(Cn3c(SCc4ccccc4F)nc4ccncc43)c(C)o2)cc1 | -12.7% | 4.4% | 12.4% | -13.8% | ? | 0.8%
COc1ccc(C(C)=O)cc1COc1ccc(F)cc1 | -10.6% | -9.5% | -3.9% | 6.2% | -2.5% | 14.2%
CCc1ccc(NC(=O)CN2C(=O)C(c3ccc(Cl)cc3)=NC23CCCCC3)cc1 | -28.6% | · | · | -11.7% | · | ·
Cc1cc(C)cc(OC(=O)c2snnc2C)c1 | · | · | · | -10.7% | · | ·
Cc1cccc(Nc2nnc(SCC(=O)c3c(N)n(C4CC4)c(=O)[nH]c3=O)s2)c1 | · | 1.3% | -4.6% | ? | 0.7% | -15.5%
O=C1NC2(CCC3(CC2)OCCO3)NN1c1ccc(Cl)cc1 | -2.0% | 10.5% | 11.4% | -2.8% | 10.9% | -11.0%
CCc1ccc(NC(=S)N2CCCC2)cc1 | · | ? | ? | 21.3µM* | 18.3µM* | ?
O=C(N/N=C/c1ccc2c(c1)OCO2)c1ccc2ccccc2n1 | 0.8% | 1.6% | 14.8% | 3.01µM* | ? | ?
CN1CCN(CC(=O)N(C)c2nc(-c3ccccc3)cs2)CC1 | -34.5% | 3.98µM* | 2.82µM* | 15.1µM* | ? | ?
N#CCSc1ccccc1NC(=O)COC(=O)CCN1C(=O)C2CC=CCC2C1=O (configuration not stated) | · | 2.7% | 0.1% | -18.0% | -3.0% | 10.6%
CC(=O)Oc1cc2c(c(C)c1OC(C)=O)CC=C1[C@]3(C)CC[C@]4(C)CC[C@@](C)(C(=O)O)CC4[C@]3(C)CC[C@]12C (some centres not stated) | -82.4% | · | · | · | · | ·
CCOc1ccc(S(=O)(=O)N2CCN(C(=O)c3ccccc3Cc3ccccc3)CC2)cc1 | · | 0.5% | 0.0% | -1.9% | 0.3% | 4.0%
O=C(CN1CCCCC1)Nc1scc2c1c(=O)oc1ccccc12 | · | ? | 2.82µM* | -9.5% | 14.7% | ?
CCC(CC)=N/N=C/c1c(O)n(CC)c2cc(C3=NNC(=O)CC3)ccc12 | 2.4% | -0.3% | 7.6% | ? | -0.4% | 20.6µM*
Cc1ccc2oc(=O)c3cc(C(=O)N4CCN(c5ccccc5F)CC4)sc3c2c1 | -4.0% | · | · | -4.7% | · | ·
CCOc1ccc(-c2nc(-c3ccccc3)no2)cc1OCC | -3.2% | ? | ? | 13.5µM* | ? | ?
